Test systems include NCI-H23 lung; NCI-H226 lung; NCI-H322M lung; HOP-62 NSCLC; NCI-H460 lung; HOP-92 NSCLC; NCI-H522 lung; A549/ATCC NSCLC; 786-0 renal; COLO 205 colon; DU-145 prostate; K-562 leukemia; MALME-3M melanoma; MDA-MB-231 breast; RXF 393 renal; SF-268 CNS; SF-295 CNS; SF-539 CNS; UACC-257 melanoma; M14 melanoma.
Common to all, as to assay: NCI-60 one-dose screen, 48 h (100 = growth as untreated, 0 = no growth, -100 = all killed)
What all share (conditions): 10 µM unless noted

About 83,000 compounds went through this panel and 20% of them were active in at least one assay; those are over-represented in the sample as a whole.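 Testing used 96-well plates and a 48-hour single-concentration exposure. Example: -40 means 40% of the starting cells died.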 A number with no mark means an inactive call. Activity calls are given as the source filed them. How the source made its calls: active means growth percent below 10; inactive means the rest.

For the compound `N#Cc1c(-c2ccccc2)cc(-c2ccccc2)n(CCCC(=O)Nc2ccccc2N)c1=O`, the growth was 73.5% in the assay with NCI-H23 lung; 73.9% in the assay with NCI-H226 lung; 102% in the assay with NCI-H322M lung; 64.7% in the assay on HOP-62 NSCLC; 33.5% with NCI-H460 lung; 62.1% with HOP-92 NSCLC. The growth in the assay with NCI-H522 lung is 32.4%; with A549/ATCC NSCLC, 57.4%; in the assay with 786-0 renal, 63.9%; with COLO 205 colon it was 92.3%; in the assay with DU-145 prostate, 87.4%; with K-562 leukemia, 20.2%. In addition, the growth is 47.4% in the assay with MALME-3M melanoma; 69.9% with MDA-MB-231 breast; 55.8% in the assay with RXF 393 renal; 59.5% in the assay on SF-268 CNS; 35.1% with SF-295 CNS; 52.5% with SF-539 CNS. The growth is 78.2% in the assay on UACC-257 melanoma and 39.8% with M14 melanoma.

On to `COc1ccc(C2=C(Br)C(=O)c3nc(C)ccc3C2=O)cc1`, for which the growth in the assay with NCI-H23 lung was 88.1%; with NCI-H226 lung it was 83%; in the assay with NCI-H322M lung, 88.4%; with HOP-62 NSCLC it was 86.8%; in the assay on NCI-H460 lung, 95.7%; in the assay with HOP-92 NSCLC, 78%. Moreover, the growth was 24% in the assay with NCI-H522 lung; 98% with A549/ATCC NSCLC; 103% in the assay with 786-0 renal; 105% with DU-145 prostate; 36.7% in the assay on K-562 leukemia; 91.7% with MALME-3M melanoma. For the same compound, the growth is 73.2% in the assay with MDA-MB-231 breast; 95.2% in the assay with RXF 393 renal; 94.6% in the assay with SF-268 CNS; 105% in the assay with SF-295 CNS; 94.8% with SF-539 CNS; 64.2% in the assay on UACC-257 melanoma. Besides, the growth with M14 melanoma was 92.8%.

For the compound `Cn1ccnc1C(=O)/C=C/c1ccc(C(=O)Nc2ccccc2O)cc1`, the growth in the assay on NCI-H23 lung is 30.6%; in the assay on NCI-H226 lung, 63.4%; in the assay on NCI-H322M lung it was 45.3%; in the assay on HOP-62 NSCLC, 12.7%; in the assay with NCI-H460 lung it was 8.78% (active); with HOP-92 NSCLC, 81.4%. In addition, the growth with NCI-H522 lung is 60.4%; in the assay with A549/ATCC NSCLC, 31.2%; with 786-0 renal, 9.95% (active); with DU-145 prostate, 45.6%; in the assay on K-562 leukemia, 7.38% (active); in the assay on MALME-3M melanoma it was 57.8%. Also, the growth with MDA-MB-231 breast was 46.2%; in the assay with RXF 393 renal it was 21.7%; with SF-268 CNS, 13.2%; in the assay on SF-295 CNS it was 6.78% (active); in the assay with SF-539 CNS it was -19.3% (active); with UACC-257 melanoma, 48.6%. For the same compound, in the assay with M14 melanoma, the growth is 71.5%.

For the compound `O=C(c1ccccc1)c1ccc(C2CCCCC2)cc1`, the growth was 95% in the assay with NCI-H23 lung; 92.4% with NCI-H226 lung; 99.7% with NCI-H322M lung; 98.5% with HOP-62 NSCLC; 97% in the assay on NCI-H460 lung; 76.2% in the assay with HOP-92 NSCLC. For the same compound, the growth in the assay with NCI-H522 lung is 88.9%; in the assay with A549/ATCC NSCLC it was 98%; in the assay on 786-0 renal it was 90.1%; in the assay with DU-145 prostate it was 106%; in the assay on K-562 leukemia, 103%; with MALME-3M melanoma, 87.4%. Also, the growth in the assay on MDA-MB-231 breast is 102%; in the assay on RXF 393 renal, 100%; in the assay on SF-268 CNS it was 100%; with SF-295 CNS, 94.3%; in the assay with SF-539 CNS it was 102%; with UACC-257 melanoma, 105%. In the assay with M14 melanoma, the growth was 96.8%.

Turning to `COC(=O)CC[C@@H]1O[C@@H](c2cccc(C(F)(F)F)c2)[C@@H](O)[C@H]1O`, the growth in the assay on NCI-H23 lung is 94.2%; with NCI-H226 lung, 103%; in the assay on NCI-H322M lung, 103%; in the assay on HOP-62 NSCLC, 103%; with NCI-H460 lung it was 102%; with HOP-92 NSCLC, 84.3%. Moreover, the growth in the assay on NCI-H522 lung is 98.6%; with A549/ATCC NSCLC, 107%; with 786-0 renal it was 103%; with DU-145 prostate, 103%; in the assay on K-562 leukemia, 112%; in the assay on MALME-3M melanoma, 99.1%. In addition, the growth in the assay on MDA-MB-231 breast is 108%; in the assay on RXF 393 renal, 95.3%; with SF-268 CNS, 101%; in the assay with SF-295 CNS, 104%; in the assay with SF-539 CNS it was 97.2%; in the assay on UACC-257 melanoma it was 106%. Further, the growth with M14 melanoma is 102%.

For the compound `Cn1c(I)c(C#CCO[Si](C)(C)C(C)(C)C)c(=O)[nH]c1=O`, the growth in the assay on NCI-H23 lung was 96.4%; with NCI-H226 lung, 108%; in the assay with NCI-H322M lung, 95.5%; in the assay on HOP-62 NSCLC, 96.9%; in the assay on NCI-H460 lung it was 106%; in the assay on HOP-92 NSCLC, 59.4%. Moreover, the growth in the assay on NCI-H522 lung is 74.2%; with 786-0 renal, 99%; in the assay on COLO 205 colon, 82.7%; in the assay on DU-145 prostate, 99.9%; in the assay with K-562 leukemia, 2.55% (active); with MALME-3M melanoma it was -51.2% (active). For the same compound, the growth is 91.5% with MDA-MB-231 breast; -15.3% (active) in the assay with RXF 393 renal; 105% in the assay on SF-268 CNS; 101% in the assay on SF-295 CNS; 104% in the assay on SF-539 CNS; 96.6% in the assay with UACC-257 melanoma. Besides, the growth in the assay on M14 melanoma is 83.1%.

As to `C=C(C)[C@@H]1CC[C@]2(C(=O)N3CCOCC3)CC[C@]3(C)[C@H](CC[C@@H]4[C@@]5(C)C/C(=C/c6ccncc6)C(=O)C(C)(C)[C@@H]5CC[C@]43C)[C@@H]12`, the growth in the assay on NCI-H23 lung was 61.7%; in the assay with NCI-H226 lung it was 42.9%; in the assay with NCI-H322M lung it was 86.8%; in the assay with HOP-62 NSCLC it was 80.8%; with NCI-H460 lung, 49.7%; with HOP-92 NSCLC, 39.5%. The growth in the assay with NCI-H522 lung is 50.3%; in the assay with 786-0 renal it was 76.4%; in the assay with COLO 205 colon it was 51.5%; in the assay with DU-145 prostate, 77.9%; in the assay on K-562 leukemia, 38.6%; with MALME-3M melanoma, 77.5%. Also, the growth is 78.6% in the assay with MDA-MB-231 breast; 52.3% in the assay on RXF 393 renal; 66.3% with SF-268 CNS; 85.9% in the assay with SF-295 CNS; 78.5% with SF-539 CNS; 53.7% with UACC-257 melanoma. For the same compound, the growth in the assay on M14 melanoma was 75%.

Values taken from PubChem BioAssay (NCI).
